Results published in PubChem BioAssay (NCATS).
Values joined by “and” are separate entries in the source; they are usually repeats but may differ in a detail not shown here. Equal entries are not always repeated. Records with an inconclusive call do not appear. Some structures have more than one record in an assay (separate samples or runs), and their calls can disagree. Active and inactive are the calls of the source. Unless noted, calls follow the shape of the dose curve; as a rule, active = well fitted curve in the direction sought with a large enough effect; inconclusive = small, poorly fitted or top-dose-only effect, or another doubt; inactive = no such curve, though single readings can be large; an effect the other way counts as inactive or inconclusive.

Legend:
[1] = target: Voltage-gated inwardly rectifying potassium channel KCNH2 (Homo sapiens) (UniProt Q12809); test: qHTS Assay for Small Molecule Inhibitors of the Human hERG Channel Activity (AID 588834); settings: U2OS BacMam hERG, FluxOR thallium flux fluorescence; series mostly up to 46.1 µM;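 also: U2OS cells transduced with hERG by BacMam; top concentration of the series differs between compounds; % is scaled to controls: 0 for no effect and ±100 for the full control effect; lower thallium flux fluorescence means stronger hERG block; nearly all actives have a fitted effect of over 50% in size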
Procedure, shortened: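 Cells were infected with hERG-BacMam virus for 4 hrs at room temperature, grown overnight, then seeded at 2000/well. After dye loading and roughly 10 min compound treatment, thallium influx was triggered and fluorescence recorded.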

[2] = target: Glutaminase kidney isoform, mitochondrial (Homo sapiens) (UniProt O94925); test: qHTS for Inhibitors of Glutaminase (GLS): LOPAC Validation (AID 624146); settings: glutaminase enzyme activity inhibition; series mostly up to 46.1 µM; also: nearly all actives have a fitted effect of over 60% in size; also: potency is read from the fitted curve at half-maximal effect
Procedure, shortened: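 Human kidney-isoform GLS in 45 mM KH2PO4 pH 8.2, 0.02% Tween-20, with compound, started with 1mM L-Glutamine (added stock). Glutamate oxidase/HRP/Amplex red coupled fluorescence read at start and after 30 min at RT.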

[3] = qHTS of Trypanosoma Brucei Inhibitors: LOPAC Validation (AID 624147); settings: purified enzyme assay, luminescence, 45 min; series mostly up to 57.5 µM; also: 0% is about no effect
Procedure, shortened: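 Luminescence from Kinase-Glo Plus, added after a 45-minute room-temperature reaction, served as the end-point read-out. The enzyme and substrate were preincubated with compound before ADP (130 uM final) initiated turnover. Concentration-effect curves came from normalized qHTS data.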

[4] = target: Glucagon-like peptide 1 receptor (Homo sapiens) (UniProt P43220); test: qHTS of GLP-1 Receptor Agonists: LOPAC Validation (AID 624148); settings: GLP-1R agonist cell assay; series mostly up to 46.1 µM;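 also: 0% is about no effect; higher luminescence signal means agonism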
Procedure, shortened: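 HEK293 cells stably co-expressing GLP-1R and a cAMP-responsive luciferase reporter, plated 12 hours before compound, then incubated 4-6 hr at 37 deg C. Luminescence read 12 min after detection reagent.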

[5] = HTS Assay for Allosteric Antagonists of the Human D2 Dopamine Receptor: Hit Validation in HTRF (AID 624455); settings: Cells stably expressing D1 dopamine receptor, inhibition mode; series mostly up to 46.1 µM;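 also: stable D1 dopamine receptor cell line scored for blocking the D1 response; % is scaled to controls: 0 for no effect and ±100 for the full control effect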
Procedure, shortened: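 Validation of hits used D1 receptor stably expressed in cells with HTRF detection of response inhibition; origin screen measured calcium flux following EC80 dopamine in a force-coupled, inducible Hek293 Trex D2 cell line.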

[6] = qHTS assay for small molecule agonists of the antioxidant response element (ARE) signaling pathway (AID 651741; active = well fitted activation curve with a large enough effect in the signal ratio; the % refers to the signal ratio; also: potency is read from the fitted curve at half-maximal effect; as to activation: % of control where 0% means no effect); settings: HepG2 ARE-bla reporter, beta-lactamase FRET ratio, 16 h; series mostly up to 96 µM
Procedure, shortened: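 HepG2 ARE-bla reporter cells, 2,000/well; 5 h settle at 37 C/5% CO2; compound pin transfer (23 nL, DMSO); 16 h at 37 C; LiveBLAzer B/G FRET substrate, 2 h RT; fluorescence intensity read.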

[7] = qHTS assay for small molecule activators of the p53 signaling pathway (AID 651743; active = well fitted activation curve with a large enough effect in the signal ratio, not every such curve was filed as active; the % refers to the signal ratio; also: % of control where 0% means no effect); settings: HCT-116 p53RE-bla, beta-lactamase FRET ratio, 16 h; stronger effect = higher value
Procedure, shortened: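 Reporter: beta-lactamase driven by p53 response elements, stably integrated in HCT-116 cells. Cells seeded at 4,000/well, 5 h preincubation, compound (DMSO) 16 h at 37 C; B/G FRET substrate 2 h RT; fluorescence intensity read.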

[8] = Cell Proliferation Assay against the TMD8 Cell Line (AID 651645); settings: TMD8 DLBCL cell line proliferation/viability; at 46.1 µM (top of the series) unless noted;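 also: cells exposed to compound for 48 h before reading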
Procedure, shortened: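 Seed log-phase TMD8 cells in RPMI containing 5% FBS, add compounds at once, incubate 48 hours at 37C. Equilibrate to room temperature, add CellTiter-Glo, read luminescence after 15 minutes and express relative to DMSO and bortezomib controls.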

[9] = Cell Proliferation Assay against the HBL1 Cell Line (AID 651646); settings: HBL1 DLBCL cells; at 46.1 µM (top of the series) unless noted;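 also: cells exposed to compound for 48 h before reading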
Procedure, shortened: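 HBL1, 500 cells/well, RPMI no phenol red + 5% FBS; cpd pinned, 48 h 37C/5% CO2; CellTiter-Glo, 15 min RT, luminescence. % activity: DMSO = 100%, bortezomib 9.2 uM final = 0%.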

[10] = Cell Proliferation Assay against the TMD8 Cell Line (Caspase readout at 8 hrs) (AID 651713); settings: TMD8 lymphoma cells, caspase activation luminescence; series mostly up to 46.1 µM; also: potency is read from the fitted curve at half-maximal effect
Procedure, shortened: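 Luminescent caspase 3/7 assay; TMD8 cells, 8 h treatment at 37C, 5% CO2. Normalisation: DMSO 0%, 9.2 uM bortezomib 100%.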

[11] = qHTS of Nrf2 Activators: LOPAC Validation (AID 624149); settings: Nrf2/ARE reporter cell assay; series mostly up to 46.1 µM; also: 0% is about no effect
Procedure, shortened: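 Following overnight seeding in 5% FBS OPTI-MEM, AREc32_Fluc cells receive compounds for a 24 hr incubation at 37 deg C with 5% CO2. Steady-Glo is added, and after 30 min at RT luminescence is recorded.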

[12] = S16 Schwann cell viability assay (CellTiter-Glo assay) (AID 624031); settings: S16 rat Schwann cells viability, 24 h; series mostly up to 57.5 µM; also: nearly all actives have a fitted effect of over 70% in size; also: potency is read from the fitted curve at half-maximal effect
Procedure, shortened: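 Untransfected S16 rat Schwann cells; compound 24 h, 37 °C/5% CO2; CellTiter-Glo ATP luminescence. % activity vs no-cell wells and DMSO controls (0%); concentration-effect curves classed by r2, response magnitude, activity.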

[13] = S16 Schwann cell PMP22 intronic element beta-lactamase assay (AID 624044; calls by dose curve;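 also: 0% = DMSO and -100% = potassium clavulanate positive control; nearly all actives have a fitted effect of over 15% in size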); settings: S16 rat Schwann cells, PMP22 element beta-lactamase FRET, 24 h; series mostly up to 38.3 µM
Procedure, shortened: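 Beta-lactamase reporter under a PMP22 intronic regulatory element in stable S16 rat Schwann cells; 24 h compound exposure. 460 nm blue signal normalized between DMSO (0%) and potassium clavulanate, with 535 nm FRET tracking viability; curves classed by r2 and response.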

[14] = qHTS assay for small molecule activators of the nuclear factor-kappa B (NF-kB) signaling pathway (AID 651749; active = well fitted activation curve with a large enough effect in the signal ratio; the % refers to the signal ratio; also: potency is read from the fitted curve at half-maximal effect; as to activation: % of control where 0% means no effect); settings: NF-kB-bla ME-180 cells, beta-lactamase FRET ratio, 16 h; activation: stronger effect = higher value
Procedure, shortened: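 NF-kB-bla ME-180 cells, 2,000/well; 23 nL compound or DMSO pinned; 16 hr, 37C/5% CO2; beta-lactamase FRET read-out.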

[15] = target: Luciferin 4-monooxygenase (Photinus pyralis) (UniProt P08659); test: Biochemical firefly luciferase enzyme assay for NPC (AID 624030); also: nearly all actives have a fitted effect of over 70% in size; also: potency is read from the fitted curve at half-maximal effect; settings: purified P. pyralis luciferase, luminescence, 5 min; series mostly up to 58.6 µM
Procedure, shortened: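 Purified P. pyralis luciferase at 10 nM in 50 mM Tris Acetate (final), luminescence read within 5 minutes of enzyme addition to compounds. Activity normalised to PTC124 versus DMSO; concentration-response curves classed by r2, magnitude and activity.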

[16] = S16 Schwann cell PMP22 intronic element firefly luciferase assay (AID 624032); settings: S16 rat Schwann cells, PMP22 element FLuc, 24 h; series mostly up to 57.5 µM;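 also: plate controls were DMSO for no effect and PTC124 positive control mean for full effect; nearly all actives have a fitted effect of over 30% in size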
Procedure, shortened: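 Rat S16 Schwann cells stably carrying firefly luciferase driven by a PMP22 intronic element, in 10% FBS, treated 24 h at 37 C. ONE-Glo luminescence normalized to PTC124 control and DMSO (0%); curves classed by r2, magnitude and activity.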

Chain of Luciferin 4-monooxygenase (Photinus pyralis) (P08659 whole entry, looked up): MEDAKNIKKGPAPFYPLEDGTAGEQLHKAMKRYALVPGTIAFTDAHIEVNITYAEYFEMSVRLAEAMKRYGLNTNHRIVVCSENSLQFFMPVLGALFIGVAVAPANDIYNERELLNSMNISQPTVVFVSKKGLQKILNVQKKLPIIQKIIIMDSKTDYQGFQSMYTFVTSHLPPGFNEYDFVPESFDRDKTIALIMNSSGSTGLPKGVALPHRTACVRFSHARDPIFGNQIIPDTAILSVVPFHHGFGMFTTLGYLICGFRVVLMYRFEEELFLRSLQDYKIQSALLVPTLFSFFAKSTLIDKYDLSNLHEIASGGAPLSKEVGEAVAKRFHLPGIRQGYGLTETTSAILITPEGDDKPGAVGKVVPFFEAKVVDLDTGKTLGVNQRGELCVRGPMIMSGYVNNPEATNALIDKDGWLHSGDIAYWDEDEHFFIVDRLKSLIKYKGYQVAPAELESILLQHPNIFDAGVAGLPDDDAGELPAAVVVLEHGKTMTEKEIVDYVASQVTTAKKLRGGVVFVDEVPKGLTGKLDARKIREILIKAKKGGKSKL
Chain of Glutaminase kidney isoform, mitochondrial (Homo sapiens) (O94925 whole entry, looked up, canonical isoform): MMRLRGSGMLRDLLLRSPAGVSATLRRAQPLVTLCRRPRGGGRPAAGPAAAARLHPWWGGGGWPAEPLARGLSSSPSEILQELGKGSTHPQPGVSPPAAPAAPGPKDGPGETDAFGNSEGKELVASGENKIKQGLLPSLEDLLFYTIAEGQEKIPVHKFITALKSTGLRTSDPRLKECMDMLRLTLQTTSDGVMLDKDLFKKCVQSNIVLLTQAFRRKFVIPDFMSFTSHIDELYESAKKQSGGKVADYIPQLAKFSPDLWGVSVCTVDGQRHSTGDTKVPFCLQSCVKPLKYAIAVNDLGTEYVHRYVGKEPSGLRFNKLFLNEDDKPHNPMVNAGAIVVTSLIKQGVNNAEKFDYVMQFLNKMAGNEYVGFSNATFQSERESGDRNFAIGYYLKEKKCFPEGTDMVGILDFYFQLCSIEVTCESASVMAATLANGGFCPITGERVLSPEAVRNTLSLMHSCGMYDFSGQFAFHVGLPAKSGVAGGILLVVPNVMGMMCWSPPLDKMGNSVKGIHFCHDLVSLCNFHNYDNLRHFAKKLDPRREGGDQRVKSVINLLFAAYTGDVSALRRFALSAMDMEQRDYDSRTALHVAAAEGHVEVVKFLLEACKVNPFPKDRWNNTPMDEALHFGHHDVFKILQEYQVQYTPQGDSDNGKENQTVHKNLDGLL
Chain of Voltage-gated inwardly rectifying potassium channel KCNH2 (Homo sapiens) (Q12809 whole entry, looked up): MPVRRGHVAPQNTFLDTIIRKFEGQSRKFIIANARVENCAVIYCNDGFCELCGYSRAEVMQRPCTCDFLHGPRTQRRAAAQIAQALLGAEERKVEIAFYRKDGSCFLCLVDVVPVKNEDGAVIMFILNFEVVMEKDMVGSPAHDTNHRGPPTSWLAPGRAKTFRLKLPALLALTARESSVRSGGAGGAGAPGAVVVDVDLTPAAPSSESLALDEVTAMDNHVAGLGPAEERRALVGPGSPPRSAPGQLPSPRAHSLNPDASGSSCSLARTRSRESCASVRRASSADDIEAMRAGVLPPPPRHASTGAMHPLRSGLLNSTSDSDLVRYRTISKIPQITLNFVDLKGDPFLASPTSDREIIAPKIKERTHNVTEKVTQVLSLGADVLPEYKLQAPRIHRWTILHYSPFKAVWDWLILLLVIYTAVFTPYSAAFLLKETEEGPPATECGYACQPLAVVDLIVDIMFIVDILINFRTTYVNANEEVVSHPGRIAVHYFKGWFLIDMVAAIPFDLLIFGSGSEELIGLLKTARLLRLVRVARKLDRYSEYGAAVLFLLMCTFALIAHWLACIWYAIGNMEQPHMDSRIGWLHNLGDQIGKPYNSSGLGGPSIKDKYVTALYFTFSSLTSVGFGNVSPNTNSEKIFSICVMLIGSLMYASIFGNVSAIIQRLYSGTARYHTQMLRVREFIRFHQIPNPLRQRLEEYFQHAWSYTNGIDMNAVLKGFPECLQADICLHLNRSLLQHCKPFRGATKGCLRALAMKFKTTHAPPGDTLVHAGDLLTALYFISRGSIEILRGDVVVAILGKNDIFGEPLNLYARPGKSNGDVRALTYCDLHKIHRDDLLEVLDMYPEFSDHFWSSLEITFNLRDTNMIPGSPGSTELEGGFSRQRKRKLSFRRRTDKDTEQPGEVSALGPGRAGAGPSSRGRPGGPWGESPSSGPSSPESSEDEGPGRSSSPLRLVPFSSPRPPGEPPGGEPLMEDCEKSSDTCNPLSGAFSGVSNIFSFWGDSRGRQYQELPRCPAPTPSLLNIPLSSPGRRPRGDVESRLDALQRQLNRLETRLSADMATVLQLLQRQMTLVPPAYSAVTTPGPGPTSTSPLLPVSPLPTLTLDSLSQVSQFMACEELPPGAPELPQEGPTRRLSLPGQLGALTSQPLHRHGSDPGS
Chain of Glucagon-like peptide 1 receptor (Homo sapiens) (P43220 whole entry, looked up): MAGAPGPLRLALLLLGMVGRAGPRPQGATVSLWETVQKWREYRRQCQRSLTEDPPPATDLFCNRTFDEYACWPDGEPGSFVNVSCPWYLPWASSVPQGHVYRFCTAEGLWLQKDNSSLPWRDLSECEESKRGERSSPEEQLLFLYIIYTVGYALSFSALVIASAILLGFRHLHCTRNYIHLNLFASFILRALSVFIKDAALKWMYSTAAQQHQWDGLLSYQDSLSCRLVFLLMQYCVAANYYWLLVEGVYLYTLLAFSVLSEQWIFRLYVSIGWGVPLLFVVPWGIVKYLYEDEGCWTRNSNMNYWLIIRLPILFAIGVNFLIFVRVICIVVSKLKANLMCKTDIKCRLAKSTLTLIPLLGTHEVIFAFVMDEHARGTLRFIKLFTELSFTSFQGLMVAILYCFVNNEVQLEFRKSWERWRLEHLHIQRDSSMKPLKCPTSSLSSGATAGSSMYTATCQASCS

CN(C)CCOC(C)(c1ccccc1)c1ccccn1 (configuration not stated)
inactive: Potency [1] | Potency [2] | outcome [3] | outcome [4] | outcome [5] | Potency [6] | activation [7] 2.16%

O=C1Nc2ccc(Cl)cc2[C@@](C#CC2CC2)(C(F)(F)F)O1
2.9% [at 92.2 µM]: viability, percent of control [9]
inactive: Potency [1]
active: Potency [10] 17.1 µM
3.1% [at 92.2 µM]: viability (% of control) [8]

CNCC(O)c1ccc(O)c(O)c1 (configuration not stated)
inactive: Potency [2] | outcome [3] | outcome [11]

Nc1cc(=O)[nH]c(N)n1
inactive: Potency [1] | Potency [2] | outcome [3] | outcome [4] | outcome [5]

CC(C)(C)C(=O)C(Oc1ccc(Cl)cc1)n1ccnc1 (configuration not stated)
inactive: Potency [12] | Potency [13]

Cc1cc2nc3c(=O)[nH]c(=O)nc-3n(C[C@H](O)[C@H](O)[C@H](O)CO)c2cc1C
inactive: activation [7] -9.36%

C[C@]12CC[C@@H]3c4ccc(O)cc4CC[C@H]3[C@@H]1CCC2=O
inactive: Potency [1] | Potency [2] | outcome [3] | outcome [4] | outcome [5] | activation [7] 0.661% | activation [14] -1.43%

CC(C)(C)[C@]1(O)CCN2C[C@H]3c4ccccc4CCc4cccc(c43)[C@@H]2C1
inactive: Potency [2] | outcome [3] | outcome [4]

CN(C)CCC=C1c2ccccc2CCc2ccccc21
inactive: Potency [15] | outcome [3] | outcome [4] | outcome [5] | Potency [6] | activation [7] -8.64% and -6.53%

CC(CN1c2ccccc2Sc2ccccc21)N(C)C (configuration not stated)
active: Potency [14] 25.1 µM
inactive: Potency [15] | Potency [12] | Potency [13] | outcome [3] | outcome [4] | outcome [5] | activation [7] -4.88%

NC(=O)c1ncn([C@@H]2O[C@H](CO)[C@@H](O)[C@H]2O)n1
inactive: Potency [1] | Potency [2] | outcome [4] | outcome [5] | Potency [6]

CC1=C(/C=C/C(C)=C/C=C/C(C)=C/C(=O)O)C(C)(C)CCC1
inactive: Potency [12] | Potency [16] | outcome [3] | outcome [4] | outcome [5] | activation [7] 1.97% and 6.17% | activation [14] -2.87% and -2.33%
active: Potency [15] 32.2 µM | Potency [6] 54.5 µM

NC(=O)NNc1ccccc1
inactive: Potency [12] | Potency [13]

CCCCN(CCCC)CC(O)c1cc(Cl)cc2c1-c1ccc(Cl)cc1/C2=C/c1ccc(Cl)cc1 (configuration not stated)
active: Potency [12] 28.7 µM

CC(C)NC[C@H](O)c1ccc(O)c(O)c1
5.01 µM (active) and inactive: Potency [2]
inactive: Potency [1] | outcome [3] | outcome [11]
